From PubChem
Rab9 promoter act = qHTS Assay for Rab9 Promoter Activators; Huh7 Rab9 promoter-luciferase reporter, luminescence, 24 h; 2.8% of 320,000 active; Potency, µM (top dose mostly 9.22 µM), inactives show at the highest dose activation, negative = inhibition, usual class: activators; also: % of control where 0% means no effect; nearly all actives have a fitted effect of over 60% in size
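Luciferase signal after 10 min detection reagent at ambient indicates Rab9 promoter upregulation; stably transfected Huh7 cells were treated 24 h with compound in DMSO at 37 °C, 5% CO2.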
NPC1 prom act = qHTS Assay for NPC1 Promoter Activators. 2.4% of 320,000 active. Potency, µM (doses to about 9.22 µM), inactives show top-dose activation, most hits filed as activators. Huh7 NPC1 promoter luciferase reporter, 24 h; also: % of control where 0% means no effect; nearly all actives have a fitted effect of over 60% in size
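NPC1 promoter–luciferase Huh7 cells; 24 h compound; luminescence.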
SMN2 splice up = qHTS Assay for Enhancers of SMN2 Splice Variant Expression | Potency, µM (highest dose often 46.1 µM), for the others: at the highest dose activity change, positive = activation, hits mostly activators | AID 1458, 2008 | 2.8% of 210,000 active | HEK293 SMN2-luciferase splicing reporter, luminescence, 30-36 h; also: % of control where 0% means no effect; nearly all actives have a fitted effect of over 55% in size
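qHTS luciferase splicing reporter: luminescence rises when SMN2 exon 7 is included in transfected HEK293 cells. Compound exposure lasted 30-36 h at 37C, with 4.5 mM final sodium butyrate as control, followed by a ONE-Glo read.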
ELG1 genotox = qHTS screen for small molecules that induce genotoxicity in human embryonic kidney (HEK293T) cells expressing luciferase-tagged ELG1. HEK293T ELG1-luciferase reporter, luminescence, 16 h. Potency, µM (top dose mostly 46 µM), for the others: at the top dose activity change, positive = activation, most hits filed as activators. 1.3% of 330,000 active. AID 504466, 2011; also: % of control where 0% means no effect; nearly all actives have a fitted effect of over 60% in size
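DMSO vehicle served as control against compound-treated ELG1-luciferase HEK293T cells; exposure lasted 16 hr at 37 °C and 5% CO2, followed by ONE-Glo luminescence detection after 30 min.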
FLuc counter = qHTS profiling assay for firefly luciferase inhibitor/activator using purifed enzyme and Km concentrations of substrates (counterscreen for miR-21 project). purified FLuc, Km substrates, luminescence inhibition. Potency, µM (top dose mostly 57.5 µM), for the others: at the top dose activity change, negative = inhibition, hits mostly inhibitors. 6.9% of 360,000 active. AID 588342, 2011;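 also: plate controls were vehicle for no effect and reference inhibitor for full effect; nearly all actives have a fitted effect of over 55% in size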
Target sequence (P08659 whole entry, looked up): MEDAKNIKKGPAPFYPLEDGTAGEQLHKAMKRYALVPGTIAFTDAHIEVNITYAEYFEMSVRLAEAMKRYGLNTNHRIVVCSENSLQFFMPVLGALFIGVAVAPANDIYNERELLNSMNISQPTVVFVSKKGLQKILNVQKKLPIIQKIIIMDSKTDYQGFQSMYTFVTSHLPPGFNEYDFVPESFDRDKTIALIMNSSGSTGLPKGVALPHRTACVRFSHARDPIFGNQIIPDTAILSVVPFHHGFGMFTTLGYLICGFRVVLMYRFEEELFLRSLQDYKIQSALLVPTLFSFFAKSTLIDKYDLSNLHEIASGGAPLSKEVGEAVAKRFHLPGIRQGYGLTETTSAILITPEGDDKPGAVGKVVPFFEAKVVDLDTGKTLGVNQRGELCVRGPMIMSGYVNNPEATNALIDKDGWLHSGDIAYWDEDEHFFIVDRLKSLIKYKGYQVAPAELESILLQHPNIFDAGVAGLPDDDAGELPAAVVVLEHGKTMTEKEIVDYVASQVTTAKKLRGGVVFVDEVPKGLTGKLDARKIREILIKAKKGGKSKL
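Purified P. pyralis luciferase, 10 nM final, with Km-level 10 uM D-luciferin and 10 uM ATP in 50 mM Tris acetate pH 7.5, 10 mM Mg acetate, 0.01% Tween-20, 0.05% BSA; 6-point qHTS titration about 60 µM downward; luminescence read.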
An asterisk follows results filed as active; ? = inconclusive; . = not tested or not shown; [ ] = remark or other dose. The list is not random: actives were taken first. Their share in the collection is about 7.4%. Calls follow the shape of the dose curve; as a rule, active = well fitted curve in the direction sought with a large enough effect; inconclusive = small, poorly fitted or top-dose-only effect, or another doubt; inactive = no such curve, though single readings can be large; an effect the other way counts as inactive or inconclusive. Potency is read from the fitted curve at half-maximal effect.

SMILES	Rab9 promoter act	NPC1 prom act	SMN2 splice up	ELG1 genotox	FLuc counter
Cc1ccc(-c2cc(C(=O)O)c3ccccc3n2)c(C)c1	0%	17%	.	7%	7.6µM*
Cc1nc2ccccn2c1C(=O)N/N=C/c1ccccc1	-4%	-2%	.	1%	-11%
O=C(COC(=O)c1ccccn1)NCc1cccs1	-4%	9%	.	4%	?
C/C(=N\NC(=O)c1ccccc1O)c1ccc(Br)s1	?	?	1.6µM*	5%	3.8µM*
Cc1cc(C)c(S(=O)(=O)N2CCN(C(=O)c3ccc(-n4cncn4)c([N+](=O)[O-])c3)CC2)c(C)c1	-7%	-4%	.	0%	0%
Nc1nc(CCl)nc(Nc2ccccc2)n1	-48%	-36%	.	-11%	?
CCOC(=O)c1sc2ncn(CC(=O)Nc3cc(C)on3)c(=O)c2c1C	0%	1%	.	13%	-2%
N#C/C(=C\c1ccc(OC(=O)c2cccs2)cc1)c1nc2ccccc2[nH]1	17%	18%	11µM*	?	?
CC1CCCCN1C(=O)COC(=O)c1cc([N+](=O)[O-])ccc1N1CCOCC1 (stereo unspecified)	2%	-3%	.	0%	-2%
COc1cc(C(=O)NC2CCN(CC(=O)NC3CCCCC3)CC2)cc(OC)c1OC	-1%	1%	.	1%	1%
COC(=O)c1c(C(=O)OC)c(-c2ccc(Cl)cc2)n2c1CS(=O)(=O)C2	-18%	-5%	3%	-2%	1%
CC(=O)c1ccc(NC(=O)Nc2ccccc2)cc1	0.32µM*	0.45µM*	11µM*	1.8µM*	7.6µM*
O=C(Nc1nccs1)c1cc2c(s1)-c1ccccc1OC2	3.2µM*	2µM*	10µM*	8.2µM*	1.7µM*
COc1ccc(C(=O)Nc2ccc(NC(=O)c3ccco3)cc2)cc1	11%	0%	.	?	-9%
O=C(c1cc(-c2ccc(Cl)cc2Cl)on1)N1CCN(C(=O)c2ccco2)CC1	3%	2%	-33%	0%	30µM*
Cc1cccn2cc(-c3cccc(NC(=O)C(C)C)c3)nc12	.	.	?	.	11µM*
COC(=O)Nc1nc2ccc(Br)cc2s1	1.4µM*	28%	26%	?	-10%
CCN(CCn1cccn1)C(=O)CCc1nnc(CCCc2ccccc2)o1	2.8µM*	?	11µM*	16µM*	15µM*
COCCn1c(C)cc(C(=O)COC(=O)c2ccc3ncsc3c2)c1C	2.8µM*	2.8µM*	15%	?	6.7µM*
CC1CCN(C(=S)NCCc2ccccc2)CC1	2µM*	3.5µM*	-2%	7.3µM*	11µM*
Cc1cc(C)n(-c2nc(NC(C)(C)C)nc(NC(C)(C)C)n2)n1	-4%	-1%	-49%	-4%	0%
CCOc1ccccc1N/C=C(\C#N)c1nc2ccccc2n1C	1%	-7%	3%	13%	-17%
Cc1cc(Cl)c2oc(C(=O)NC3CCC(O)CC3)c(C)c2c1 (stereo unspecified)	9%	3%	.	?	-18%
O=C(COc1ccccc1)Nc1ccc(Cl)cn1	?	25%	.	?	19µM*
COc1cc(C(=O)N/N=C/c2ccc(OC(=O)c3ccccc3Cl)c(OC)c2)ccc1O	-11%	1%	.	-3%	?
SMILES	Rab9 promoter act	NPC1 prom act	SMN2 splice up	ELG1 genotox	FLuc counter
O=c1oc(-c2ccccc2NS(=O)(=O)c2ccc(F)cc2)nc2ccccc12	-1%	-2%	.	-3%	1%
CC(NCc1ccccc1)c1ccccc1O (stereo unspecified)	-4%	0%	.	0%	4%
Cc1ccc(C(=O)Nc2nnc(CC(=O)N/N=C/c3ccc(O)c(O)c3)s2)cc1	-5%	20%	.	6%	4.8µM*
C/C(=N\NC(=O)c1cc(C)nc2ccccc12)c1cccs1	-9%	0%	.	-2%	0%
N#Cc1ccc2c(c1)C[C@]1(c3ccsc3)OC3=C(C(=O)OC4(CCCCC4)C3)C2O1	-8%[1.84 µM]	-1%[1.84 µM]	.	.	?
COc1ccccc1CNC(=O)CCCCn1c(=O)c2ccccc2n(Cc2ccccc2F)c1=O	.	.	-4%	.	-4%
COC(=O)CSc1nnc(SCc2ccc(OC)cc2)s1	-11%	0%	1%	0%	24µM*
NC1=NN=C(c2ccc3c(c2)OCCO3)CS1	0.56µM*	1µM*	2.5µM*	-9%	5.4µM*
Brc1ccc(-c2ccc(C3Nc4cccc5cccc(c45)N3)o2)cc1	4%	-3%	.	-2%	-5%
COc1ccc(-c2ccc(-c3noc(-c4cccc(OC)c4)n3)c(OC)n2)cc1	10%	-2%	-46%	2%	7.6µM*
Cc1cc(C)n2c(Br)c(CSc3nc4ccccc4s3)nc2n1	?	?	11µM*	?	?
CSc1ccccc1NC(=O)Nc1cccc(Cl)c1	13%	11%	19%	1%	24µM*
Cc1ccc2nc(NC(=O)c3ccc(N4C(=O)CCC4=O)cc3)sc2c1	16%	8%	16%	3%	?
COC(=O)c1ccc(OCC2c3cc(OC)c(OC)cc3CCN2C(=O)Cc2ccccc2)cc1 (stereo unspecified)	.	.	.	.	-8%
Cn1c(=O)c2c(nc(SCC(=O)Nc3ccc(OC(F)(F)F)cc3)n2Cc2cccc(C(F)(F)F)c2)n(C)c1=O	.	.	7%	.	-4%
Cc1ccc2occ(CC(=O)Nc3ccc(S(=O)(=O)N4CCCC(C)C4)cc3)c2c1 (stereo unspecified)	.	.	-3%	.	-7%
O=C(O)COc1ccccc1/C=N/NC(=O)c1cc(-c2ccc(Cl)cc2)nc2ccccc12	-2%	-1%	.	0%	0.95µM*
CN1CCc2c(sc3c2C(=O)NC(c2ccc(OC(=O)c4ccc(Cl)cc4)cc2)N3)C1 (stereo unspecified)	.	.	-8%	.	-15%
O=C(c1ccco1)n1nc(-c2ccccc2)nc1NCc1ccco1	18%	8%	?	7%	-8%
Cc1ccc(NC(=O)c2ccc(C(C)(C)C)cc2)cc1[N+](=O)[O-]	?	?	15%	?	6µM*
Cc1ccc(NS(=O)(=O)c2cc(C(=O)NCCCN(C)C)ccc2Cl)cc1Cl	-4%	-3%	.	0%	9%
O=C(N/C(=C/c1ccc([N+](=O)[O-])cc1)C(=O)N1CCOCC1)c1ccco1	.	-1%	.	7%	2%
CCc1ccc(NC(=O)CSc2nc(C)cc(COC)c2C#N)cc1	.	.	-10%	.	6%
CC1(C)C(=O)Nc2ccccc2N1C(=O)COc1cc(Cl)ccc1Cl	0%	-5%	.	-1%	8%
CC(C)(C)c1ccc(/C=C/C(=O)N2CCOCC2)cc1	?	?	3.2µM*	?	11µM*
COc1cccc(C(=O)/C=C2\NCCc3cc(OC)c(OC)cc32)c1	4%	-1%	.	-3%	?
Cc1c(/C=N\NC(=O)c2ccc([N+](=O)[O-])cc2)cnn1C	2%	1%	0%	1%	-17%
CC1CCN(C(=O)c2ccc3ccccc3c2)CC1	2.5µM*	3.5µM*	.	?	12µM*
O=C(CCc1ccccc1)N1CCc2c([nH]c3ccccc23)C1c1ccc(F)cc1 (stereo unspecified)	.	.	.	.	-4%
